This note sets out measurements from publication PMC7862700, “An all-to-all approach to the identification of sequence-specific readers for epigenetic DNA modifications on cytosine”.

Assay in all cases: DAPPL (digital affinity profiling via proximity ligation, sequencing); 10 mM Tris-HCl pH 7.5, 50 mM NaCl, 1 mM DTT, 4% glycerol, room temperature, 30 min; GST-TFs on glutathione beads, 16-mer random dsDNA library, 0.1% formaldehyde crosslink after washing; high values mean tight binding
Holding throughout (conditions): protein: recombinant; tags: N-terminal GST; dsDNA, one strand shown

One assay concerns the target T1, FLI1 (Homo sapiens, UniProt Q01543 1-452).
T1 sequence: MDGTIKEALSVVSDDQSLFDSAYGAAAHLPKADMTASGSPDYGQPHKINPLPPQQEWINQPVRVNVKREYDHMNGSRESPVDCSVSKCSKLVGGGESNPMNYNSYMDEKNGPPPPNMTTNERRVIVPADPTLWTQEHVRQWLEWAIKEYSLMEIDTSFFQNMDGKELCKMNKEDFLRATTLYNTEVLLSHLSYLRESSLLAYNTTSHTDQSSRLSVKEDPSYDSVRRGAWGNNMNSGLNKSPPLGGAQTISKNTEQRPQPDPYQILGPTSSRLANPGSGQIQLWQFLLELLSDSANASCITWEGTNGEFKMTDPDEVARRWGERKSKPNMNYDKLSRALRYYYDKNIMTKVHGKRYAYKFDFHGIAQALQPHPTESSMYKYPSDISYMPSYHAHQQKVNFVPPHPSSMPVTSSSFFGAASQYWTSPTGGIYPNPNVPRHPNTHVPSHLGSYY
The method, boiled down:
(§1)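 Pools were built from human transcription factors expressed in yeast as GST fusions, captured on glutathione beads and DNA-barcoded, along with a tag-only sample. Incubation with 200 nmole of a 16-mer random double-stranded DNA library lasted 30 min at room temperature in Tris/NaCl/DTT/glycerol buffer, and was followed by washing, 0.1% formaldehyde crosslinking, proximity ligation, PCR amplification and Illumina NextSeq500 sequencing. Binding signal is the quotient of each hexamer's read frequency for a factor and its frequency for the tag-only sample.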

For a further assay, the target named is T2, ELK1 (Homo sapiens, UniProt P19419 1-428).
T2 sequence: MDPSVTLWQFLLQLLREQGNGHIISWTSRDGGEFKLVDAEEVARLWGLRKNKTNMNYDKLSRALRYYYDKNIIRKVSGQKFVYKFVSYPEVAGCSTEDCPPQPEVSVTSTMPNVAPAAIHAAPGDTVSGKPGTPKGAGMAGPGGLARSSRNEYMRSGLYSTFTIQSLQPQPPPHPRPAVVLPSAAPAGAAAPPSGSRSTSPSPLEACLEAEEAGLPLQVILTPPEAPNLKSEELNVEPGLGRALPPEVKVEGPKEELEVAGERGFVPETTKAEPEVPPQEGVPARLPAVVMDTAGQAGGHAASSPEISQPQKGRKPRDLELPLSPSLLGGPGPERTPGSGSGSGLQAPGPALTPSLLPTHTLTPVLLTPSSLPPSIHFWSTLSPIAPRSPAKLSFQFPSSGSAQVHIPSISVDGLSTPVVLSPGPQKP
The method, boiled down: as §1

The target in another assay is T3, GABPA (Homo sapiens, UniProt Q06546 1-454).
T3 sequence: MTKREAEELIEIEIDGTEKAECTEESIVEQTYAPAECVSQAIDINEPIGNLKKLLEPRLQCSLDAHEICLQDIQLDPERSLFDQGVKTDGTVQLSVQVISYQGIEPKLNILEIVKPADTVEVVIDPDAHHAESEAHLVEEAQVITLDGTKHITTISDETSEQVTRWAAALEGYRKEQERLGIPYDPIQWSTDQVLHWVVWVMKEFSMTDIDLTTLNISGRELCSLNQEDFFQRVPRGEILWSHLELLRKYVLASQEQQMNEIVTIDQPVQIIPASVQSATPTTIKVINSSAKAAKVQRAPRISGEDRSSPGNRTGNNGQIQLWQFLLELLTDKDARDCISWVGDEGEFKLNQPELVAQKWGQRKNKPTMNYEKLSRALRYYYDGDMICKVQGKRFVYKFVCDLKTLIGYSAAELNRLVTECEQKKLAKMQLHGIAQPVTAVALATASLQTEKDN
In short, it runs like this: as §1

The target in a further assay is T4, ERG (Homo sapiens, UniProt P11308 1-479).
T4 sequence: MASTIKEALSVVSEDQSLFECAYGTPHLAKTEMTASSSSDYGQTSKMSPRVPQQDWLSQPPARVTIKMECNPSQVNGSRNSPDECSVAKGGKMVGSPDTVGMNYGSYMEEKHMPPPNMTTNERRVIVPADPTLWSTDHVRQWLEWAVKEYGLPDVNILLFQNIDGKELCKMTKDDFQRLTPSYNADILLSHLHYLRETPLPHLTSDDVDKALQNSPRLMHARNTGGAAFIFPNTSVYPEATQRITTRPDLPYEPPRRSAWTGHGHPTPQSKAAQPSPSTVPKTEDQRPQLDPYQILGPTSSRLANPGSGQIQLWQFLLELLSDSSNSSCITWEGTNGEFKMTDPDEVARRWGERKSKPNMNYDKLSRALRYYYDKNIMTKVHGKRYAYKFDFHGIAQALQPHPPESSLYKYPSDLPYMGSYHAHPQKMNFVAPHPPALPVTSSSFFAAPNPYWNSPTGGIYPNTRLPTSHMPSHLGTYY
In short, it runs like this: as §1

The target of a further assay is ELF1 (Homo sapiens, UniProt P32519 1-619). In short, it runs like this:
as §1

The target of the next assay is T5, EHF (Homo sapiens, UniProt Q9NZC4 1-300).
T5 sequence: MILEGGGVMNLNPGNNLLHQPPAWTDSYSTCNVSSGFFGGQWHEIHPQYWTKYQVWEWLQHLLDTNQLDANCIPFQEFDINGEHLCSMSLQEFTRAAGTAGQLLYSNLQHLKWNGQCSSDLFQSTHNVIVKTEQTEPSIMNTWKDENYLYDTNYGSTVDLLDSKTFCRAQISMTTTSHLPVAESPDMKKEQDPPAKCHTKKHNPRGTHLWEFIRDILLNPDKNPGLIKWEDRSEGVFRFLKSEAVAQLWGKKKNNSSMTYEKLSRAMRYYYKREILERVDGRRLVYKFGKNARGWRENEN
The method, boiled down:
as §1

The next assay has as its target SPI1 (Homo sapiens, UniProt P17947 1-270). In short, it runs like this: as §1
Another assay has as its target SPIB (Homo sapiens, UniProt Q01892 1-262). In short, it runs like this:
as §1

In the next assay the target is T6, ELK3 (Homo sapiens, UniProt P41970 1-407).
T6 sequence: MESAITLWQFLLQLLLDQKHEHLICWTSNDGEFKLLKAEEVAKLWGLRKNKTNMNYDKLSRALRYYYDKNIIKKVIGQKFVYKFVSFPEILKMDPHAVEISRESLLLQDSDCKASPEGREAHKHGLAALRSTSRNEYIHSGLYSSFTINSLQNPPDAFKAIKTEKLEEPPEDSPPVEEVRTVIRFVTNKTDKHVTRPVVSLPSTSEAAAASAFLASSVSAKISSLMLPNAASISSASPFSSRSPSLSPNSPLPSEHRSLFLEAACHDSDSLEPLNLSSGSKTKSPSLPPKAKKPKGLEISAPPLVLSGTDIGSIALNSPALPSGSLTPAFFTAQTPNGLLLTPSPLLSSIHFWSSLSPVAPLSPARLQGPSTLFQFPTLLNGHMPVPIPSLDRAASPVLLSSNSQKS
The method, boiled down: as §1

Chain of SPIB (Q01892 whole entry): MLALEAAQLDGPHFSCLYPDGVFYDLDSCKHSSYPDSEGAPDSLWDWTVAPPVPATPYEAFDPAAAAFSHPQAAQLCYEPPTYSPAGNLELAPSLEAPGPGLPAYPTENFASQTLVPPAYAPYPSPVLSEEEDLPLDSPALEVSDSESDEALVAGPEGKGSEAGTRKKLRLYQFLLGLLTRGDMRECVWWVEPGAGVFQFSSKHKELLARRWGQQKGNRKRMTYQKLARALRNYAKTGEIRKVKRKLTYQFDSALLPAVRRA
Chain of ELF1 (P32519 whole entry): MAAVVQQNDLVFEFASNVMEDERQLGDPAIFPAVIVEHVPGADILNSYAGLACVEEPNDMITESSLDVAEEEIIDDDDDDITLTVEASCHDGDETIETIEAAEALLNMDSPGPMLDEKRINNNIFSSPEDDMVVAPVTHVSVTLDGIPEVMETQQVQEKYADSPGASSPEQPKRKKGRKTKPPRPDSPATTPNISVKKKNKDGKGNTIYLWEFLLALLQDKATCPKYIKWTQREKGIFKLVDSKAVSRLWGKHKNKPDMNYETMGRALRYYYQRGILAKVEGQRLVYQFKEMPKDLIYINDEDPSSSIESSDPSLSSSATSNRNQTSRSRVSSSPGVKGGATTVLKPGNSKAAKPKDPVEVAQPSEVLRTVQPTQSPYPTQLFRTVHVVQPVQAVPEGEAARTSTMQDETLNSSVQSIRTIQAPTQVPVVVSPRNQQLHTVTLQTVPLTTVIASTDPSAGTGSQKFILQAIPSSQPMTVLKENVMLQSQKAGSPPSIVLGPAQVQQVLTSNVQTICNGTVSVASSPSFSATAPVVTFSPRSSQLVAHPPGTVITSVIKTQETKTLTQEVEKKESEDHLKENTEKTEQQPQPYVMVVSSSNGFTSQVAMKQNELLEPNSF

Regarding CCCTTC, the binding signal is 1.55 fold enrichment (6-mer frequency, TF over GST control) with FLI1; 1.55 fold enrichment (6-mer frequency, TF over GST control) with ELK1; 1.39 fold enrichment (6-mer frequency, TF over GST control) in the assay with GABPA; 1.48 fold enrichment (6-mer frequency, TF over GST control) with ERG; 1.45 fold enrichment (6-mer frequency, TF over GST control) with ELF1; 1.52 fold enrichment (6-mer frequency, TF over GST control) with EHF. Besides, the binding signal with SPI1 was 1.52 fold enrichment (6-mer frequency, TF over GST control); with SPIB, 1.56 fold enrichment (6-mer frequency, TF over GST control); with ELK3 it was 1.44 fold enrichment (6-mer frequency, TF over GST control).
Take AACACA: the binding signal was 1.32 fold enrichment (6-mer frequency, TF over GST control) with FLI1; 1.32 fold enrichment (6-mer frequency, TF over GST control) with ELK1; 1.33 fold enrichment (6-mer frequency, TF over GST control) with GABPA; 1.32 fold enrichment (6-mer frequency, TF over GST control) with ERG; 1.39 fold enrichment (6-mer frequency, TF over GST control) with ELF1; 1.38 fold enrichment (6-mer frequency, TF over GST control) with EHF. For the same sequence, the binding signal with SPI1 is 1.27 fold enrichment (6-mer frequency, TF over GST control); with SPIB, 1.35 fold enrichment (6-mer frequency, TF over GST control); with ELK3, 1.26 fold enrichment (6-mer frequency, TF over GST control).
With CTCCAA, the binding signal with FLI1 is 1.23 fold enrichment (6-mer frequency, TF over GST control); with ELK1 it was 1.41 fold enrichment (6-mer frequency, TF over GST control); with GABPA it was 1.4 fold enrichment (6-mer frequency, TF over GST control); in the assay with ERG, 1.32 fold enrichment (6-mer frequency, TF over GST control); with ELF1, 1.3 fold enrichment (6-mer frequency, TF over GST control); with EHF it was 1.26 fold enrichment (6-mer frequency, TF over GST control). The binding signal with SPI1 was 1.29 fold enrichment (6-mer frequency, TF over GST control); with SPIB it was 1.31 fold enrichment (6-mer frequency, TF over GST control); with ELK3, 1.25 fold enrichment (6-mer frequency, TF over GST control).
In the case of ACAGCT, the binding signal with FLI1 is 1.15 fold enrichment (6-mer frequency, TF over GST control); with ELK1, 1.14 fold enrichment (6-mer frequency, TF over GST control); with GABPA, 1.19 fold enrichment (6-mer frequency, TF over GST control); with ERG it was 1.17 fold enrichment (6-mer frequency, TF over GST control); with ELF1 it was 1.16 fold enrichment (6-mer frequency, TF over GST control); with EHF, 1.16 fold enrichment (6-mer frequency, TF over GST control). In addition, the binding signal with SPI1 is 1.11 fold enrichment (6-mer frequency, TF over GST control); in the assay with SPIB, 1.2 fold enrichment (6-mer frequency, TF over GST control); with ELK3, 1.18 fold enrichment (6-mer frequency, TF over GST control).
Regarding TAATTT, the binding signal with FLI1 is 1.35 fold enrichment (6-mer frequency, TF over GST control); with ELK1, 1.28 fold enrichment (6-mer frequency, TF over GST control); in the assay with GABPA it was 1.5 fold enrichment (6-mer frequency, TF over GST control); in the assay with ERG it was 1.4 fold enrichment (6-mer frequency, TF over GST control); with ELF1, 1.41 fold enrichment (6-mer frequency, TF over GST control); with EHF, 1.41 fold enrichment (6-mer frequency, TF over GST control). In addition, the binding signal with SPI1 is 1.38 fold enrichment (6-mer frequency, TF over GST control); with SPIB, 1.5 fold enrichment (6-mer frequency, TF over GST control); with ELK3, 1.52 fold enrichment (6-mer frequency, TF over GST control).
In the case of CATTCC, the binding signal in the assay with FLI1 was 1.29 fold enrichment (6-mer frequency, TF over GST control); with ELK1, 1.2 fold enrichment (6-mer frequency, TF over GST control); with GABPA, 1.27 fold enrichment (6-mer frequency, TF over GST control); in the assay with ERG, 1.25 fold enrichment (6-mer frequency, TF over GST control); in the assay with ELF1, 1.25 fold enrichment (6-mer frequency, TF over GST control); with EHF, 1.19 fold enrichment (6-mer frequency, TF over GST control). Moreover, the binding signal was 1.25 fold enrichment (6-mer frequency, TF over GST control) with SPI1; 1.3 fold enrichment (6-mer frequency, TF over GST control) with SPIB; 1.3 fold enrichment (6-mer frequency, TF over GST control) with ELK3.
On to TTCCTT, for which the binding signal in the assay with FLI1 was 1.88 fold enrichment (6-mer frequency, TF over GST control); with ELK1, 1.79 fold enrichment (6-mer frequency, TF over GST control); with GABPA, 1.84 fold enrichment (6-mer frequency, TF over GST control); in the assay with ERG, 2.11 fold enrichment (6-mer frequency, TF over GST control); in the assay with ELF1, 1.96 fold enrichment (6-mer frequency, TF over GST control); with EHF, 2.02 fold enrichment (6-mer frequency, TF over GST control). Further, the binding signal with SPI1 was 2.25 fold enrichment (6-mer frequency, TF over GST control); with SPIB, 2.01 fold enrichment (6-mer frequency, TF over GST control); with ELK3, 2.09 fold enrichment (6-mer frequency, TF over GST control).
